# Screening data deposited in PubChem BioAssay by National Center for Advancing Translational Sciences (NCATS).
# DT40 TDP1 no CPT: qHTS for Inhibitors of human tyrosyl-DNA phosphodiesterase 1 (TDP1): qHTS in cells in absence of CPT | DT40 Tdp1-/- hTDP1 cells, no CPT, ATP luminescence, 48 h | Potency, µM (highest dose often 46.2 µM), inactives show at the top dose activity change, negative = growth inhibition, hits mostly inhibitors | actives 15% (n = 420,000) | AID 686978, 2013; also: potency is read from the fitted curve at half-maximal effect; % is scaled to controls: 0 for no effect and ±100 for the full control effect; nearly all actives have a fitted effect of over 55% in size
#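 DT40 Tdp1-/-;hTDP1 cells, no CPT (DMSO vehicle only), 400 cells/well; compounds pin-transferred; ≥48 hr, 37 °C; CellTiter-Glo 30 min RT dark, luminescence read.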
# TGFb inhibitor: inhibitors of TGF-b signaling; HepG2 CAGA-GFP TGF-b/SMAD3 reporter, GFP fluorescence, 18 h; TGF-beta stimulated, 500 pg/mL final; Potency, µM (highest dose often 46.1 µM), without a hit: top-dose activity, negative = inhibition, hits mostly inhibitors; actives 1.2% (n = 410,000); also: potency is read from the fitted curve at half-maximal effect; % is scaled to controls: 0 for no effect and ±100 for the full control effect; nearly all actives have a fitted effect of over 65% in size
#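 TGF-beta reporter screen: HEPG2 CAGA-GFP, 1% FBS, 500 pg/mL TGF-beta final, 18 h; per-cell GFP summed per well; curves fitted and categorized by class.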
# ASM inhibitor: blocks human secretory acid sphingomyelinase; P17405; placental ASM, HMU-PC fluorogenic substrate, 60 min; Potency, µM (top dose mostly 57.5 µM), inactives show at the highest dose activity change, negative = inhibition, actives largely listed as inhibitors; actives 0.006% (n = 340,000); also: potency is read from the fitted curve at half-maximal effect
#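 Human placenta-derived ASM enzyme was preincubated with compound for 10 minutes at room temperature, then given fluorogenic substrate HMU-PC0 (9 uM final) for 60 minutes at 37 °C; a pH 10 stop preceded fluorescence reading at Ex 386/Em 447 nm.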
# TDP1 cell CPT: DT40-hTDP1 cell growth loss with CPT; actives 12% (n = 420,000); Potency, µM (doses to about 46.2 µM), inactives show at the highest dose activity change, negative = growth inhibition, hits mostly inhibitors; chicken DT40 Tdp1-/-;hTDP1 cells + 20 nM CPT, ATP luminescence, 48 h; also: potency is read from the fitted curve at half-maximal effect; % is scaled to controls: 0 for no effect and ±100 for the full control effect; nearly all actives have a fitted effect of over 55% in size
#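 Chicken DT40 Tdp1-/- cells stably complemented with human TDP1 were seeded at 400 cells/well in medium containing 20 nM camptothecin, exposed to pin-transferred compounds, and grown at 37 °C for at least 48 hr. Viability was read as ATP luminescence.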
# HepG2 tox: kills HepG2 cells in TGF-b inhibitor counter-screen; HepG2 CAGA-GFP viability, ATP luminescence, 18 h; Potency, µM (doses to about 46.1 µM), for inactives: at the top dose activity change, negative = cytotoxicity, usual class: cytotoxic; actives 0.76% (n = 410,000); AID 588856; also: potency is read from the fitted curve at half-maximal effect
#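 HepG2 CAGA-GFP cells (1000/well, DMEM with 1% FBS) received compound, then TGF-beta at 500 pg/mL final, and were incubated 18 hours at 37 degrees C. Viability was read by CellTiter-Glo luminescence. Media-only wells were set as complete cell-killing and DMSO as no toxicity.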
# IL1B secr inh: blocks inflammasome-driven IL-1 beta release | activity change, % at 57.5 µM | THP-1 LPS/ATP IL-1B secretion, AlphaLISA, 16 h; active compounds read low | actives 4.7% (n = 360,000); in the data active = activity change below about -50%; inconclusive = mostly about -30% to -49%; also: % is scaled to controls: 0 for no effect and ±100 for the full control effect
#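 THP-1 cells pretreated 1 hr with compounds (up to 57.5 uM final), then stimulated with LPS (250 ng/mL final) plus ATP (1.25 mM final); secreted IL-1B measured by AlphaLISA after 16 hr, decreased signal indicating inhibition.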
# * hit, by the source's call; ? = inconclusive; / = not tested or not shown; [ ] = remark or other dose. Sampled rows, rich in hits. Any-hit rate of the full collection: about 19%. Unless noted, calls follow the shape of the dose curve; as a rule, active = well fitted curve in the direction sought with a large enough effect; inconclusive = small, poorly fitted or top-dose-only effect, or another doubt; inactive = no such curve, though single readings can be large; an effect the other way counts as inactive or inconclusive.
SMILES,DT40 TDP1 no CPT,TGFb inhibitor,ASM inhibitor,TDP1 cell CPT,HepG2 tox,IL1B secr inh
CC(C)(C)c1ccc(OCCn2c(CCNC(=O)C3CCCCC3)nc3ccccc32)cc1,3.2µM*,20µM*,/,11µM*,-78%,/
O=C1OCC2=C1C(c1ccc(F)cc1)c1cc3c(cc1N2)OCCO3 (stereo not drawn),0.18µM*,?,34%,0.18µM*,6%,66
CC(OC(=O)CCc1ccccc1)C(=O)Nc1ccc(Cl)cn1 (stereo not drawn),-2%,0%,1%,0%,-7%,10
Cc1ccc2nc(-c3ccsc3)c(Nc3ccccc3C)n2c1,7.3µM*,-17%,/,6.5µM*,-34%,/
NC(=O)c1nsc(C(=O)N(Cc2ccco2)C(C(=O)NC2CCCC2)c2ccc(O)cc2)c1N (stereo not drawn),?,?,33%,-29%,-8%,-1
Cc1ccc(C(c2nnnn2C2CCCCC2)N2CCc3ccccc32)cc1 (stereo not drawn),?,-14%,-2%,?,11%,?
CCn1ccc2cc(S(=O)(=O)N3CCC(C(=O)NCc4cccc(C)c4)CC3)ccc21,?,-34%,/,?,-6%,/
CCOc1cc2[nH]c(=O)n(Cc3ccc(C(=O)NCCCN4CCC(C)CC4)cc3)c(=O)c2cc1OCC,23µM*,3%,-2%,?,-24%,18
CC(C)=C1CCC(C)CC1=NNC(N)=S (stereo not drawn),21µM*,?,-2%,?,-42%,?
CC(=O)c1cccc(NC(=O)COc2ccccc2C(=O)Nc2ccccc2)c1,?,-29%,/,?,-12%,/
Cc1ccc(S(=O)(=O)Nc2ccccc2N2CCCCC2)cc1,16µM*,?,-1%,?,-20%,54
Cc1cccc(N(C)C(=O)C2CCN(S(=O)(=O)c3cccc4nonc34)CC2)c1,?,?,/,?,-16%,/
Cc1ccnc(NC(c2ccccc2)c2ccc3cccnc3c2O)c1 (stereo not drawn),21µM*,?,4%,?,-10%,99
COc1ccccc1C(=O)Oc1c(Sc2ccccc2)c(C)nn1C(C)(C)C,15µM*,?,/,?,-101%,/
CCCCSc1nc(N)nc2c1ncn2C1OC(CO)C(O)C1O (stereo not drawn),-28%,27%,-4%,?,-13%,12
CCN1CCN(Cc2c(C(=O)N/N=C(\C)c3ccc(Cl)cc3)nnn2-c2nonc2N)CC1,27%,1%,0%,-25%,14%,6
O=C(NCc1cccnc1)/C(=C\c1ccc(-c2cccc(Cl)c2)o1)S(=O)(=O)c1ccccc1,5.2µM*,16µM*,24%,4.6µM*,-97%,-105*
O=[N+]([O-])c1ccccc1S(=O)NCc1c(Cl)cccc1Cl (stereo not drawn),?,-1%,/,?,12%,20
CC1(c2nc3ccccc3[nH]2)CCC(=O)N1Cc1ccccn1 (stereo not drawn),9%,-17%,/,-1%,-4%,24
CN(C)S(=O)(=O)N(CC(=O)Nc1ccc(Br)cc1F)c1ccccc1,/,-3%,/,/,-18%,/
COC(=O)CN1C(=O)[C@H]2[C@@H](c3ccc(C)o3)N3C(=O)CN(Cc4ccccn4)C(=O)[C@@]3(Cc3ccccc3)[C@H]2C1=O,-7%,-15%,0%,10%,0%,7
COc1ccc2c(c1OC)C(=O)OC2c1ccc(O)cc1 (stereo not drawn),13µM*,15%,/,18µM*,6%,/
Cc1nnsc1C(=O)NC1CCCc2c1cnn2-c1ccc(F)cc1F (stereo not drawn),5.8µM*,-11%,1%,6.5µM*,-23%,6
COc1ccc(Cl)cc1N(C(=O)c1ccco1)C(C(=O)NC1CCCC1)c1ccco1 (stereo not drawn),-28%,-5%,9%,6%,-8%,3
Cc1cc(C(=O)N/N=C/c2ccc(OCc3ccccc3)cc2)c(C)o1,16µM*,-13%,-5%,?,-10%,-22
